TDP1 inh = inhibitors of human tyrosyl-DNA phosphodiesterase TDP1; Q9NUW8; recombinant TDP1, AlphaScreen DNA substrate cleavage; Potency, µM (titrated, usually from 130 µM), hits mostly inhibitors; hit rate 0.28% among 350,000; AID 485290; note: nearly all actives have a fitted effect of over 40% in size
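Steps: enzyme plus compound, 15 min RT; add biotin/phosphotyrosine-FITC oligonucleotide (15 nM final), react 5 min; add donor/acceptor beads (10 ug/ml final), 10 min; read AlphaScreen. Tdp1 at 1 nM final.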
DT40 TDP1 no CPT = qHTS for Inhibitors of human tyrosyl-DNA phosphodiesterase 1 (TDP1): qHTS in cells in absence of CPT; DT40 Tdp1-/- hTDP1 cells, no CPT, ATP luminescence, 48 h; Potency, µM (titrated, usually from 46.2 µM), hits mostly inhibitors; hit rate 15% among 420,000; note: nearly all actives have a fitted effect of over 55% in size
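No-CPT arm: Tdp1-/-;hTDP1 DT40 cells (400/well) plus compounds, incubated ≥48 hr at 37 °C. Readout CellTiter-Glo luminescence.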
RORg inh = blocks mouse ROR gamma transcriptional activity; hit rate 5.4% among 310,000; Potency, µM (highest dose often 53.6 µM), most hits filed as inhibitors; AID 2551; Drosophila S2 Gal4-RORgamma UAS-luciferase reporter, 20 h; note: nearly all actives have a fitted effect of over 60% in size
Target sequence (P51450 whole entry, looked up, the tested form may be a part): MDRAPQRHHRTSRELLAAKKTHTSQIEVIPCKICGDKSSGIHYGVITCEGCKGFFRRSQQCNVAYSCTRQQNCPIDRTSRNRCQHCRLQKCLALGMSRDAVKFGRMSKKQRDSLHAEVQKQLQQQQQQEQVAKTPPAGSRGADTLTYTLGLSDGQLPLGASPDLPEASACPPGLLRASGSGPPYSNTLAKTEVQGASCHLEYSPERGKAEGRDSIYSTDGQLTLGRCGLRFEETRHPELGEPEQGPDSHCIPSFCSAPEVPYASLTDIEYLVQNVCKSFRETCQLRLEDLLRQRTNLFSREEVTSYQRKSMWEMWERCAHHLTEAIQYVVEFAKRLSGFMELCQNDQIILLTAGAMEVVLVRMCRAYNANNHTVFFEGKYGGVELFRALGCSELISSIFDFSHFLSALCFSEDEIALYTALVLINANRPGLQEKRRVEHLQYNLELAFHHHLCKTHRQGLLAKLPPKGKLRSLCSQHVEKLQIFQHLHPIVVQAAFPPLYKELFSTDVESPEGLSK
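Read-out: Photinus luciferase luminescence; inhibitors lower reporter signal. Insect Schneider cells with Gal4-ROR gamma fusion under metallothionein promoter, UAS reporter; 700 uM final copper sulfate induction, 20 hr, ambient temperature.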
VP16 counter = Gal4-VP16 reporter inhibition counter-screen; Drosophila S2 Gal4-VP16 UAS-luciferase, luminescence, 20 h; Potency, µM (series often up to 53.6 µM), usual class: inhibitors; hit rate 3.5% among 310,000;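 note: Gal4-VP16 expression switched on by copper sulfate through the metallothionein promoter; nearly all actives have a fitted effect of over 50% in size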
TDP1 cell CPT = growth inhibition of DT40 Tdp1-/-;hTDP1 cells with camptothecin (screen for TDP1 inhibitors); Potency, µM (top dose mostly 46.2 µM), usual class: inhibitors; hit rate 12% among 420,000; chicken DT40 Tdp1-/-;hTDP1 cells + 20 nM CPT, ATP luminescence, 48 h; note: nearly all actives have a fitted effect of over 55% in size
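Chicken DT40 Tdp1-/- cells stably complemented with human TDP1 were seeded at 400 cells/well in medium containing 20 nM camptothecin, exposed to pin-transferred compounds, and grown at 37 °C for at least 48 hr. Viability was read as ATP luminescence.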
Numbers stand for hits; [ ] = dose if it differs, or a comment. The list is not random: actives were taken first. Their share in the collection is about 19%. Calls come from the whole dose curve; as a rule, active = well fitted curve in the direction sought with a large enough effect; inconclusive = small, poorly fitted or top-dose-only effect, or another doubt; inactive = no such curve, though single readings can be large; an effect the other way counts as inactive or inconclusive.

Results for CN(C)c1ccc(C(C(=O)NCc2ccccc2)N(Cc2cccnc2)C(=O)c2snc(C(N)=O)c2N)cc1 (stereo not given) ?
TDP1 inh: inactive; DT40 TDP1 no CPT: 16µM; RORg inh: inactive; VP16 counter: inactive; TDP1 cell CPT: 21µM

What do the screens show for `OC(c1cccc(Cl)c1)c1nc(-c2csc3ccccc23)cs1` (stereo not given)?
DT40 TDP1 no CPT: inconclusive; TDP1 cell CPT: 15µM

Results for COC(=O)c1ccc(NC(=S)NCC2CC2)cc1 ?
TDP1 inh: inactive; DT40 TDP1 no CPT: inactive; RORg inh: 11µM; VP16 counter: inconclusive; TDP1 cell CPT: inactive

How did COc1ccc(CCNc2cc(N3CCN(C(=O)c4ccccc4F)CC3)ccc2[N+](=O)[O-])cc1OC do in these assays?
TDP1 inh: inactive; DT40 TDP1 no CPT: 5.17µM; RORg inh: inactive; VP16 counter: 10µM; TDP1 cell CPT: 4.61µM

What do the screens show for `Cc1nc2ccccc2n2c(-c3ccccc3)c3c(=O)n(C)c(=O)n(C)c3c12`?
TDP1 inh: inactive; DT40 TDP1 no CPT: 15µM; RORg inh: inactive; VP16 counter: inactive; TDP1 cell CPT: inconclusive

How did CC(=O)c1cc(-c2ccccc2)n(CCC(=O)NC2CCCCCCC2)c1C do in these assays?
TDP1 inh: inactive; DT40 TDP1 no CPT: 23.1µM; RORg inh: inactive; VP16 counter: inactive; TDP1 cell CPT: inconclusive

What do the screens show for `O=C(CSc1nc2ccccc2n1Cc1ccccc1)N/N=C/c1ccccc1C(=O)O`?
DT40 TDP1 no CPT: inactive; RORg inh: inactive; VP16 counter: inactive; TDP1 cell CPT: inactive

How did COc1ccc(CCNC(=O)c2cc3c(-c4ccc(OC)c(OC)c4)nn(C)c3s2)cc1OC do in these assays?
DT40 TDP1 no CPT: 2.91µM; TDP1 cell CPT: 2.59µM

Results for CN(C(=O)COC(=O)/C=C/c1ccccc1[N+](=O)[O-])c1ccccc1 ?
TDP1 inh: inactive; DT40 TDP1 no CPT: inactive; RORg inh: inactive; VP16 counter: inactive; TDP1 cell CPT: inactive

What do the screens show for `O=C(c1cccc(Oc2c(Cl)cccc2[N+](=O)[O-])c1)N1CCCCC1`?
TDP1 inh: inactive; DT40 TDP1 no CPT: inconclusive; RORg inh: inconclusive; VP16 counter: inactive; TDP1 cell CPT: inactive

Results for O=C(NCCc1ccc(Cl)cc1)Nc1ccc(F)cc1 ?
TDP1 inh: inactive; DT40 TDP1 no CPT: inconclusive; RORg inh: inactive; VP16 counter: inactive[10 µM]; TDP1 cell CPT: inconclusive

How did CC(=O)N1CCCc2cc(S(=O)(=O)N3CCCC(C(=O)Nc4cc(Cl)ccc4C)C3)ccc21 (stereo not given) do in these assays?
TDP1 inh: inactive; DT40 TDP1 no CPT: inconclusive; TDP1 cell CPT: inconclusive

Results for CCOC(=O)N1CCN(C(=O)C2CCCN(c3ncnc4c3nc3n4CCCCC3)C2)CC1 (stereo not given) ?
TDP1 inh: inactive; DT40 TDP1 no CPT: inconclusive; RORg inh: inactive; VP16 counter: inactive; TDP1 cell CPT: inconclusive

How did N#Cc1ccccc1S(=O)(=O)N1CCN(c2nc(-c3ccccc3)nc3ccccc23)CC1 do in these assays?
TDP1 inh: inactive; DT40 TDP1 no CPT: 11µM; TDP1 cell CPT: 16µM

How did Cc1ccc2c(CN3CCN(Cc4ccccc4)CC3)cc(=O)oc2c1 do in these assays?
DT40 TDP1 no CPT: inactive; RORg inh: inactive; VP16 counter: inactive; TDP1 cell CPT: inactive

Results for CCOc1cccc(C2C=C(c3ccc4c(c3)OCO4)NC(c3ccc(F)cc3)N2)c1O (stereo not given) ?
TDP1 inh: inactive; DT40 TDP1 no CPT: 13µM; TDP1 cell CPT: 14µM

How did O=C1CC(C2CCCO2)C(=O)N1c1ccc(Cl)c(Cl)c1 (stereo not given) do in these assays?
TDP1 inh: inactive; DT40 TDP1 no CPT: inactive; RORg inh: inconclusive; VP16 counter: 11µM; TDP1 cell CPT: inconclusive

What do the screens show for `COc1ccccc1N(CC(=O)N1CCN(c2ccccc2)CC1)S(=O)(=O)c1ccc(C)cc1`?
TDP1 inh: inactive; DT40 TDP1 no CPT: inconclusive; RORg inh: inactive; VP16 counter: inactive; TDP1 cell CPT: 18.4µM

What do the screens show for `O=C(NCCc1ccncc1)Nc1ccc(Cl)c(Cl)c1`?
TDP1 inh: inactive; DT40 TDP1 no CPT: inactive; RORg inh: inactive; VP16 counter: inactive; TDP1 cell CPT: inactive

How did CCC1=NN(C(=O)c2ccc(Cl)cc2)C(O)(c2ccc(C)cc2)C1 (stereo not given) do in these assays?
TDP1 inh: inactive; DT40 TDP1 no CPT: inconclusive; RORg inh: 17.8µM; VP16 counter: 25.1µM; TDP1 cell CPT: inconclusive

What do the screens show for `O=C(COC(=O)c1ccc(Cl)nc1)Nc1ccc(Cl)cc1`?
TDP1 inh: inactive; DT40 TDP1 no CPT: inactive; TDP1 cell CPT: inactive

Results for CCOc1ccc(OCC)c(-c2c(=O)n(OCc3ccc(C(C)(C)C)cc3)c3ccccc3[n+]2[O-])c1 ?
TDP1 inh: inactive; DT40 TDP1 no CPT: 18.4µM; RORg inh: inactive; VP16 counter: inactive; TDP1 cell CPT: 20.6µM

What do the screens show for `COc1ccc(N(CC(=O)Nc2cc(Cl)ccc2C)S(=O)(=O)c2c(C)n[nH]c2C)cc1`?
TDP1 inh: inactive; DT40 TDP1 no CPT: 5.17µM; RORg inh: inactive; VP16 counter: inactive; TDP1 cell CPT: 4.11µM

What do the screens show for `COc1ccc(OC)c(C2=Nn3c(nnc3-c3cccc(OC)c3OC)SC2)c1`?
TDP1 inh: inactive; RORg inh: inactive; VP16 counter: inactive

Results for Cc1ccc(C(=O)Nc2cccc(NC(=O)c3ccc(C)c([N+](=O)[O-])c3)n2)cc1[N+](=O)[O-] ?
DT40 TDP1 no CPT: 16.4µM; RORg inh: inactive; VP16 counter: inactive; TDP1 cell CPT: inconclusive

How did Cn1c(=O)c2c(nc(CN3CCC(C(N)=O)CC3)n2CCCc2ccccc2)n(C)c1=O do in these assays?
TDP1 inh: inactive; DT40 TDP1 no CPT: inconclusive; RORg inh: inactive; VP16 counter: inactive; TDP1 cell CPT: inactive

What do the screens show for `COc1c(CC=C(C)C)c(O)cc2oc(=O)c3c4ccc(O)cc4oc3c12`?
DT40 TDP1 no CPT: 18µM; TDP1 cell CPT: inconclusive

How did Cc1c(Cl)cccc1NC(=S)NCCc1ccc(Cl)cc1 do in these assays?
DT40 TDP1 no CPT: inconclusive; RORg inh: 5.62µM; VP16 counter: 3.16µM; TDP1 cell CPT: inconclusive

What do the screens show for `Clc1ccc(-c2nnnn2-c2ccc(Cl)cc2)cc1`?
DT40 TDP1 no CPT: inactive; RORg inh: inactive; VP16 counter: inactive; TDP1 cell CPT: inactive

Results for CC(C)OCCCNC(=O)C1CC(=O)N(CCc2ccccc2)C1 (stereo not given) ?
DT40 TDP1 no CPT: inactive; RORg inh: inactive; VP16 counter: inactive; TDP1 cell CPT: inactive

Results for Cc1ccc(NC(=O)CN2C(=O)N/C(=C/c3ccc(C)o3)C2=O)cc1 ?
TDP1 inh: inactive; DT40 TDP1 no CPT: inactive; RORg inh: inactive; VP16 counter: inconclusive; TDP1 cell CPT: inactive

How did c1ccc(Cn2nnc3c(NCCN4CCOCC4)ncnc32)cc1 do in these assays?
TDP1 inh: inactive; DT40 TDP1 no CPT: inactive; RORg inh: inconclusive; VP16 counter: inactive; TDP1 cell CPT: inactive

Results for Cc1oc(-c2cccc(Br)c2)nc1CSc1nc2ncccc2[nH]1 ?
TDP1 inh: inactive; DT40 TDP1 no CPT: inconclusive; TDP1 cell CPT: inconclusive

High-throughput results deposited in PubChem BioAssay by National Center for Advancing Translational Sciences (NCATS).
